Holding throughout (test): DAPPL (digital affinity profiling via proximity ligation, sequencing); 10 mM Tris-HCl pH 7.5, 50 mM NaCl, 1 mM DTT, 4% glycerol, room temperature, 30 min; GST-TFs on glutathione beads, 16-mer random dsDNA library, 0.1% formaldehyde crosslink after washing; high values mean tight binding
The target in assay [1] is T1, FEV (Homo sapiens, UniProt Q99581 1-238).
T1 sequence: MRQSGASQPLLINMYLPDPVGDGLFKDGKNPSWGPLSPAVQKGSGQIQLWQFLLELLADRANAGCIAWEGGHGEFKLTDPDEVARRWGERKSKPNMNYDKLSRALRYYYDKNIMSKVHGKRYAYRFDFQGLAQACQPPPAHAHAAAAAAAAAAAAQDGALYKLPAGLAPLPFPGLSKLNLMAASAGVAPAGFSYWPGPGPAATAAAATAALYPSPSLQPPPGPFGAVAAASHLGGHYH
As to conditions: protein: recombinant; tags: N-terminal GST; dsDNA, one strand shown. The essentials:
(§1)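 Human transcription factors fused to GST were expressed in yeast, captured on glutathione beads, given DNA barcodes and pooled with a GST-only negative control. Pools were incubated with 200 nmole of a 16-mer random double-stranded DNA library in Tris/NaCl/DTT/glycerol buffer at room temperature for 30 min. They were then washed, crosslinked with 0.1% formaldehyde, proximity-ligated (BsaI/T4 ligase, 1 h, 37 °C), PCR-amplified and sequenced on an Illumina NextSeq500. Binding signal is each 6-mer's read frequency for a factor divided by its frequency for the GST control.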

In assay [2] the target is ETV5 (Homo sapiens, UniProt P41161 1-510). The note with it: protein: recombinant; tags: N-terminal GST; dsDNA, one strand shown. The essentials: as §1
Sequence of ETV5 (P41161 whole entry): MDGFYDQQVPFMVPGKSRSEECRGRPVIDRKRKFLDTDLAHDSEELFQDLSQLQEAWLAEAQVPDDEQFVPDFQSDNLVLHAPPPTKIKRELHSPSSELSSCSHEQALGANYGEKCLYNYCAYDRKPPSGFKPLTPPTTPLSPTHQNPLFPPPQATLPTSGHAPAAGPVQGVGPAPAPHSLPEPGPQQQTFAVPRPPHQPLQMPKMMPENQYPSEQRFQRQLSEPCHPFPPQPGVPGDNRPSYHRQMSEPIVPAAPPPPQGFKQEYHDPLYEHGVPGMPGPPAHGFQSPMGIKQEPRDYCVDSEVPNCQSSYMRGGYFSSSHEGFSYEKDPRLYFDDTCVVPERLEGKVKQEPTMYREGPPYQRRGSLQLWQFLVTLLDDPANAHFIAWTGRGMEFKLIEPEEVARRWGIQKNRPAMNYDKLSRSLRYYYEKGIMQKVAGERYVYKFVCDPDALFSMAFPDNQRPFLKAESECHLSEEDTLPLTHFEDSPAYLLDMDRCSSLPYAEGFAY
Assay [3] concerns the target HSF1 (Homo sapiens, UniProt Q00613 1-529). As to conditions: protein: recombinant; tags: N-terminal GST; chain copies: 3; dsDNA, one strand shown. The essentials:
as §1

Assay [4] concerns the target T2, SPIC (Homo sapiens, UniProt Q8N5J4 1-248).
T2 sequence: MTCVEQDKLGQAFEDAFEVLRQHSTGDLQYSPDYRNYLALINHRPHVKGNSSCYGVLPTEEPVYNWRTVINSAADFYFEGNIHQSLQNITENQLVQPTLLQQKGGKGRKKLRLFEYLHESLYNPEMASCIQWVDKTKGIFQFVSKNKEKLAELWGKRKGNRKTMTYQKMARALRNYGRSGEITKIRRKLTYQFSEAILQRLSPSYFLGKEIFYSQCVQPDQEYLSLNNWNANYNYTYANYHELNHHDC
As to conditions: protein: recombinant; tags: N-terminal GST; dsDNA, one strand shown. Summed up: as §1

For assay [5], the target named is ELF4 (Homo sapiens, UniProt Q99607 1-663). As to conditions: protein: recombinant; tags: N-terminal GST; dsDNA, one strand shown. The essentials: as §1
Sequence of ELF4 (Q99607 whole entry): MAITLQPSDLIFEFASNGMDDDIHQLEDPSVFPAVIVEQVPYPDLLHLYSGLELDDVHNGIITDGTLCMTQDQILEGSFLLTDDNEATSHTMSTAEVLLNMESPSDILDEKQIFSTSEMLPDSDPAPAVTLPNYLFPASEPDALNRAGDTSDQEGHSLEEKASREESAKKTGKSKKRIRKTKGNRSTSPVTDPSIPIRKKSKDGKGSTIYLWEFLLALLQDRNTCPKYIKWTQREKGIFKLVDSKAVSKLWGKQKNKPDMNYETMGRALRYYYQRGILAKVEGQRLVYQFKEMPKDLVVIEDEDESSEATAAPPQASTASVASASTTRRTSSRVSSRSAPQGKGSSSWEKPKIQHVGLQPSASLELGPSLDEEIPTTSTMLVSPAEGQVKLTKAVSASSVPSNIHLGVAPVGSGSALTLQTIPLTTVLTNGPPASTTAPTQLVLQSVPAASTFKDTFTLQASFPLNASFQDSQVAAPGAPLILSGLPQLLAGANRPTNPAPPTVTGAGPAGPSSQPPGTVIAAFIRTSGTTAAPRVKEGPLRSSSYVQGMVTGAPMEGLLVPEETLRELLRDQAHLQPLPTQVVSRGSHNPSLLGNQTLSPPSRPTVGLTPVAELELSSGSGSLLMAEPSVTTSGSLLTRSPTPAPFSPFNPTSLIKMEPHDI
The target in assay [6] is T3, ELK4 (Homo sapiens, UniProt P28324-2 1-405).
T3 sequence: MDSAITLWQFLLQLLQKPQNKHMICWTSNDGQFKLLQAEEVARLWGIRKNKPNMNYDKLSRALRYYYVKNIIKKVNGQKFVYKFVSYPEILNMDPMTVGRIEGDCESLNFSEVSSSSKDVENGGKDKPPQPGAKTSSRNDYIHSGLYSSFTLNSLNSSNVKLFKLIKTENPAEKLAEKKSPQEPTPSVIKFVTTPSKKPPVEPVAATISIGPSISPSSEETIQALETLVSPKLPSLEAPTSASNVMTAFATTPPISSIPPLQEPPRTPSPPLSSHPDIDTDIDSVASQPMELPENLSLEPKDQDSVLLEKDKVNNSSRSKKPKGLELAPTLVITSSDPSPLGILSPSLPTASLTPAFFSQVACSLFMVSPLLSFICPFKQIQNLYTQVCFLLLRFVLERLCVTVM
As to conditions: protein: recombinant; tags: N-terminal GST; dsDNA, one strand shown. Summed up: as §1

Assay [7] deals with T4, ETV2 (Homo sapiens, UniProt O00321 1-342).
T4 sequence: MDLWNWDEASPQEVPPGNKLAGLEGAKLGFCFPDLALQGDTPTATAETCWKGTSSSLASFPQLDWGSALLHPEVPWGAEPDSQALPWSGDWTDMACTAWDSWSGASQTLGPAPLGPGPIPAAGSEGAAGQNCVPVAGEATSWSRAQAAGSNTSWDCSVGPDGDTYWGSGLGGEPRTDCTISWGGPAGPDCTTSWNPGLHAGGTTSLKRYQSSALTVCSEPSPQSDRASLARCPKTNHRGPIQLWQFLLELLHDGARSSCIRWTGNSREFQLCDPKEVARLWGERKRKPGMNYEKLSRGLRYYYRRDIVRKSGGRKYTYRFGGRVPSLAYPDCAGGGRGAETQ
As to conditions: protein: recombinant; tags: N-terminal GST; dsDNA, one strand shown. Summed up:
as §1

In assay [8] the target is T5, ELF3 (Homo sapiens, UniProt P78545 1-371).
T5 sequence: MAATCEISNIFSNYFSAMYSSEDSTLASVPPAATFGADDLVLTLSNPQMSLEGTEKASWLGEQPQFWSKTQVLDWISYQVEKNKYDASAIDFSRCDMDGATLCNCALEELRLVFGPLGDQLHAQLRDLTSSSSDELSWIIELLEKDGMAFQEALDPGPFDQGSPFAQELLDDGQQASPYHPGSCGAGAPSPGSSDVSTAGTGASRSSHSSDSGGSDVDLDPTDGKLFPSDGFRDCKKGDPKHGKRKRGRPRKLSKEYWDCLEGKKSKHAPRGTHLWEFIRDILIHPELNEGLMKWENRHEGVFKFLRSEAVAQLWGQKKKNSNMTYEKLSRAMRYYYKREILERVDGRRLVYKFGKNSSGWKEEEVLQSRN
The note with it: protein: recombinant; tags: N-terminal GST; dsDNA, one strand shown. Summed up: as §1

Assay [9] deals with CRX (Homo sapiens, UniProt O43186 1-299). As to conditions: protein: recombinant; tags: N-terminal GST; dsDNA, one strand shown. Summed up: as §1
Sequence of CRX (O43186 whole entry): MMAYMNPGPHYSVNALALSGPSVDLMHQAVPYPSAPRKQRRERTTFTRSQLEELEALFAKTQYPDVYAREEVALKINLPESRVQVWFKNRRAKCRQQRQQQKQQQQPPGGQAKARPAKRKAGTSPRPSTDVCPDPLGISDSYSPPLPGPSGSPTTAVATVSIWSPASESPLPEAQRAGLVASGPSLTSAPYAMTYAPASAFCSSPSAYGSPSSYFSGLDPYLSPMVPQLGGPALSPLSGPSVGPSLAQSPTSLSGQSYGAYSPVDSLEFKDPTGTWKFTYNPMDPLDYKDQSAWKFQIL
Assay [10] concerns the target ETV1 (Homo sapiens, UniProt P50549 1-477). As to conditions: protein: recombinant; tags: N-terminal GST; dsDNA, one strand shown. Summed up: as §1
Assay [11] addresses T6, ERF (Homo sapiens, UniProt P50548 1-548).
T6 sequence: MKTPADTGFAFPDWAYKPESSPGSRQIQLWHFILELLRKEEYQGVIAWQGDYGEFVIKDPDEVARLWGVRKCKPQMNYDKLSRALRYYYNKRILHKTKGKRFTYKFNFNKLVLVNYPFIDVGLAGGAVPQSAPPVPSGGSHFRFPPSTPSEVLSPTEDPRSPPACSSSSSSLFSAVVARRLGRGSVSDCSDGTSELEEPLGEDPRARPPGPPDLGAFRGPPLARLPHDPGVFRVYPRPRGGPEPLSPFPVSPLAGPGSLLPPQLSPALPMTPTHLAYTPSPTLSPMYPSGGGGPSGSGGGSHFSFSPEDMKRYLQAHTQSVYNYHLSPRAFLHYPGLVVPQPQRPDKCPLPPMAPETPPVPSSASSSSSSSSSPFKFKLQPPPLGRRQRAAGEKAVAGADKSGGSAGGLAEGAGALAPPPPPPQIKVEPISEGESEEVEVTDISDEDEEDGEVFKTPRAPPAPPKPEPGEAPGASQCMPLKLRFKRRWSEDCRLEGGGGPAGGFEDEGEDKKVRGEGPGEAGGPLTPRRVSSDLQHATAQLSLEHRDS
The note with it: protein: recombinant; tags: N-terminal GST; dsDNA, one strand shown. The essentials: as §1

The target of assay [12] is T7, ETV3L (Homo sapiens, UniProt Q6ZN32 1-361).
T7 sequence: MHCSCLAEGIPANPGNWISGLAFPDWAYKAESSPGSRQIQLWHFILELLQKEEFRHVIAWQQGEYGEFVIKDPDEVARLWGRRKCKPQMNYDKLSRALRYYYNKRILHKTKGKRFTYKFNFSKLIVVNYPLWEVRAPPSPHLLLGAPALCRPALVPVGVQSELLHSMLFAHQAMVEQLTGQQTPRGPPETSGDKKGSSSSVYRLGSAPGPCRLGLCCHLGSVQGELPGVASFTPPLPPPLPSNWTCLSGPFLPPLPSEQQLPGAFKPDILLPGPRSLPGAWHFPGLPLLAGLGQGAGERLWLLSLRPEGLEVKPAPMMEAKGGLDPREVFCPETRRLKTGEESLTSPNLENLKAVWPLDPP
As to conditions: protein: recombinant; tags: N-terminal GST; dsDNA, one strand shown. The essentials: as §1

For assay [13], the target named is T8, ETS2 (Homo sapiens, UniProt P15036 1-469).
T8 sequence: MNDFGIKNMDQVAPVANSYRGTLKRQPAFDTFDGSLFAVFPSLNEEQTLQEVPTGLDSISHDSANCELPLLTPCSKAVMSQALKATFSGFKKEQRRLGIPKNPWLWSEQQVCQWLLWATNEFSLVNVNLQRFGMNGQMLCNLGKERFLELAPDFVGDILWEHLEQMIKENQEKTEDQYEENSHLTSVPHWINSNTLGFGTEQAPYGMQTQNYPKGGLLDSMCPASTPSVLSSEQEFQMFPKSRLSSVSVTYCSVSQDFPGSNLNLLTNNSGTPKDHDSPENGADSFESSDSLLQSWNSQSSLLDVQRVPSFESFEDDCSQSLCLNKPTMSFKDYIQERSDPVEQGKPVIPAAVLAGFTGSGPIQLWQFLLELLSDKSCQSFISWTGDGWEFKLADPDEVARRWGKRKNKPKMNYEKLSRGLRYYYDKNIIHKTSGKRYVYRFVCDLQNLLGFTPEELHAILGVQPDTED
As to conditions: protein: recombinant; tags: N-terminal GST; dsDNA, one strand shown. The essentials: as §1

Assay [14] has as its target T9, SPDEF (Homo sapiens, UniProt O95238 1-335).
T9 sequence: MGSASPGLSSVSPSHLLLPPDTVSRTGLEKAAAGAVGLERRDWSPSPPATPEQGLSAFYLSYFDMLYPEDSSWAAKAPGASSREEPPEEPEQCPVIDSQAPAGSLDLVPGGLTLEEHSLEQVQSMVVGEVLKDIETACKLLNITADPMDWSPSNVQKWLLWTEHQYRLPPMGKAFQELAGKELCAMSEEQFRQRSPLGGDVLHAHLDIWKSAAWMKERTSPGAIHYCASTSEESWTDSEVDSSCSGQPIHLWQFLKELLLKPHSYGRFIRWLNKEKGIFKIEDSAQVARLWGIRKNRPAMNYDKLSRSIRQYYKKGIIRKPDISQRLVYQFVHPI
As to conditions: protein: recombinant; tags: N-terminal GST; dsDNA, one strand shown. The essentials: as §1

The target in assay [15] is T10, ETV7 (Homo sapiens, UniProt Q9Y603 1-341).
T10 sequence: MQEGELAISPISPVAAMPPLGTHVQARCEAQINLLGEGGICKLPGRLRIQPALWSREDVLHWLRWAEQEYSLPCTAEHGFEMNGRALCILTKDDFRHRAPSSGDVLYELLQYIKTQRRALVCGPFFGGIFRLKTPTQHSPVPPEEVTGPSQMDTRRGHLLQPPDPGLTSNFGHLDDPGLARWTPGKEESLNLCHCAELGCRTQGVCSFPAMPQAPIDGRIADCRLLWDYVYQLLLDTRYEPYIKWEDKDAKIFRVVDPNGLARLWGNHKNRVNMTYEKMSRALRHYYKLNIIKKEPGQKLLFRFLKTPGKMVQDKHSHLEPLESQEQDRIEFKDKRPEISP
The note with it: protein: recombinant; tags: N-terminal GST; dsDNA, one strand shown. Summed up: as §1

The target of assay [16] is T11, ELF5 (Homo sapiens, UniProt Q9UKW6-2 1-255).
T11 sequence: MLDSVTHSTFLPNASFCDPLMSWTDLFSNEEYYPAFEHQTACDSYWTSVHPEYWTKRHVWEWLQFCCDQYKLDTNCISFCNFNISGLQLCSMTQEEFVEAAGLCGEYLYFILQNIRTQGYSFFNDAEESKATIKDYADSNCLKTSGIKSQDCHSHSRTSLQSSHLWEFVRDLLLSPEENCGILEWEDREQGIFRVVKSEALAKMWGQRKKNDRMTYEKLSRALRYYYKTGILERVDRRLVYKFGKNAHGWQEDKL
As to conditions: protein: recombinant; tags: N-terminal GST; dsDNA, one strand shown. The essentials:
as §1

Assay [17] deals with T12, ETV3 (Homo sapiens, UniProt P41162-2 1-143).
T12 sequence: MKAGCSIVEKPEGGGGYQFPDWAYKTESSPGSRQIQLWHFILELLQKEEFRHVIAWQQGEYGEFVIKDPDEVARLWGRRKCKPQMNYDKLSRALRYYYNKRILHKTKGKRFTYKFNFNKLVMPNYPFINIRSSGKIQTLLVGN
As to conditions: protein: recombinant; tags: N-terminal GST; dsDNA, one strand shown. Summed up: as §1

Assay [18] addresses ETV6 (Homo sapiens, UniProt P41212 1-452). As to conditions: protein: recombinant; tags: N-terminal GST; dsDNA, one strand shown. The essentials: as §1

Here are results for 1 sequence from article PMC7862700, “An all-to-all approach to the identification of sequence-specific readers for epigenetic DNA modifications on cytosine”.

Sequence of ETV1 (P50549 whole entry): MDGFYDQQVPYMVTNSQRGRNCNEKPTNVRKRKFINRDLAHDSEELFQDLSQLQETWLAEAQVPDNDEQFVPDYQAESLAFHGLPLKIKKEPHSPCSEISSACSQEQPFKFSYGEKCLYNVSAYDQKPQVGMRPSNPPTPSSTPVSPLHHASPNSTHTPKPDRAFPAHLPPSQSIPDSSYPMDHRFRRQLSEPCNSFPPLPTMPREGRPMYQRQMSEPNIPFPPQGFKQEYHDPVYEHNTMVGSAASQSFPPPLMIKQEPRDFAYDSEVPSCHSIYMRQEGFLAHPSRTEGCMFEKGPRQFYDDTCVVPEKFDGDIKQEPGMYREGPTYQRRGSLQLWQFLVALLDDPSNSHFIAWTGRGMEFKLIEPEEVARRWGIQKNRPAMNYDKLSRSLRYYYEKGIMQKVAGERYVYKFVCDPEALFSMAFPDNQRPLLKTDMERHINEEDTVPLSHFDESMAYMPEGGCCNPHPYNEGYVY
Sequence of HSF1 (Q00613 whole entry): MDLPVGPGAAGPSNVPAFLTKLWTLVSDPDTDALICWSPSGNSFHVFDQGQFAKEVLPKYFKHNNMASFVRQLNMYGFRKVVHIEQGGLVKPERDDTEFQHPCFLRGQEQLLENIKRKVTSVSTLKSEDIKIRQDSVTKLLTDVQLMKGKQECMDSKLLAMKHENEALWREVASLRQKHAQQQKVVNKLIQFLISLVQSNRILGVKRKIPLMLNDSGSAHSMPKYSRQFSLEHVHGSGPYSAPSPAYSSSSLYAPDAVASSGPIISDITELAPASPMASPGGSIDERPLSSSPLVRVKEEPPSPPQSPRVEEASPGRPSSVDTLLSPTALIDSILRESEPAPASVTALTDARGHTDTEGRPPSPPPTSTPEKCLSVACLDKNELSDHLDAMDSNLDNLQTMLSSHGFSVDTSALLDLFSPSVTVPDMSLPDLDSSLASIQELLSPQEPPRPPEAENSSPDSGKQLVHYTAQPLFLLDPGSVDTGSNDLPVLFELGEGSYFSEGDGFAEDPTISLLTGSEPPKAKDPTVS
Sequence of ETV6 (P41212 whole entry): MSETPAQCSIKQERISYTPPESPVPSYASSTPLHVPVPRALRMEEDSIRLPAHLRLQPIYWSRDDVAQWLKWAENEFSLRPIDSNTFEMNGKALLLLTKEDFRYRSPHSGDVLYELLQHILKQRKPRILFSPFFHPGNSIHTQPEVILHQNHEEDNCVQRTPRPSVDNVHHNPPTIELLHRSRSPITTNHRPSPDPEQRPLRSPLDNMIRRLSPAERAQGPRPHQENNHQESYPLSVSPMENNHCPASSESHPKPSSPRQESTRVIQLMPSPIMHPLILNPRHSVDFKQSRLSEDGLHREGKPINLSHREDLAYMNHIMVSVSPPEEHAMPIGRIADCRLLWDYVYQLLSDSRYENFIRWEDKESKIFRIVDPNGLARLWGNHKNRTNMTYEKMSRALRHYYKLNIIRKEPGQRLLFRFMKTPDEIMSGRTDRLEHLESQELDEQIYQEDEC

Regarding TCTTAC, the binding signal in assay [1] was 1.23 fold enrichment (6-mer frequency, TF over GST control); in assay [2] it was 1.28 fold enrichment (6-mer frequency, TF over GST control); in assay [3], 1.23 fold enrichment (6-mer frequency, TF over GST control); in assay [4] it was 1.29 fold enrichment (6-mer frequency, TF over GST control); in assay [5], 1.27 fold enrichment (6-mer frequency, TF over GST control); in assay [6] it was 1.34 fold enrichment (6-mer frequency, TF over GST control). Further, the binding signal in assay [7] was 1.39 fold enrichment (6-mer frequency, TF over GST control); in assay [8] it was 1.13 fold enrichment (6-mer frequency, TF over GST control); in [9], 1.7 fold enrichment (6-mer frequency, TF over GST control); in assay [10], 1.32 fold enrichment (6-mer frequency, TF over GST control); in assay [11], 1.29 fold enrichment (6-mer frequency, TF over GST control); in assay [12], 1.3 fold enrichment (6-mer frequency, TF over GST control). Moreover, the binding signal in [13] is 1.21 fold enrichment (6-mer frequency, TF over GST control); in assay [14], 1.36 fold enrichment (6-mer frequency, TF over GST control); in [15] it was 1.31 fold enrichment (6-mer frequency, TF over GST control); in assay [16], 1.24 fold enrichment (6-mer frequency, TF over GST control); in assay [17] it was 1.27 fold enrichment (6-mer frequency, TF over GST control); in assay [18], 1.33 fold enrichment (6-mer frequency, TF over GST control).
